EPAC2 antagonist: EPAC2 (human) antagonism; Q8WZA2; EPAC2 GEF exchange of Rap1B-BODIPY-GDP, fluorescence; Potency, µM (series often up to 114 µM), hits mostly inhibitors; 0.18% of 360,000 active; AID 720708; note: nearly all actives have a fitted effect of over 45% in size
EPAC2 agonist: agonists of human EPAC2 (RAPGEF4) | Q8WZA2 | EPAC2 activation, biochemical qHTS; response scale: 100% = 6.5 mM cAMP response | Potency, µM (series often up to 154 µM), most hits filed as activators | 0.079% of 360,000 active | AID 720711; note: nearly all actives have a fitted effect of over 50% in size
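EPAC2 (100 nM) mixed with Rap1B loaded with BODIPY-GDP (250 nM) plus 50 uM unlabeled GDP; compounds pinned in, 5 min RT, then read every 5 min for 30 min (ex 480, em 540 nm). Normalized to cAMP control.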
EPAC1 antag: antagonists of human EPAC1; Potency, µM (top dose mostly 115 µM), most hits filed as inhibitors; AID 720709; O95398; EPAC1 GEF assay, Rap1b-BODIPY-GDP exchange fluorescence; 0.14% of 360,000 active; note: nearly all actives have a fitted effect of over 50% in size
USP2a block: USP2a (human) protease inhibition; USP2 core, Ub-CHOP2 coupled fluorogenic reporter, 485/531; Potency, µM (highest dose often 38.3 µM), hits mostly inhibitors; 0.01% of 330,000 active
Target sequence (O75604 whole entry, looked up): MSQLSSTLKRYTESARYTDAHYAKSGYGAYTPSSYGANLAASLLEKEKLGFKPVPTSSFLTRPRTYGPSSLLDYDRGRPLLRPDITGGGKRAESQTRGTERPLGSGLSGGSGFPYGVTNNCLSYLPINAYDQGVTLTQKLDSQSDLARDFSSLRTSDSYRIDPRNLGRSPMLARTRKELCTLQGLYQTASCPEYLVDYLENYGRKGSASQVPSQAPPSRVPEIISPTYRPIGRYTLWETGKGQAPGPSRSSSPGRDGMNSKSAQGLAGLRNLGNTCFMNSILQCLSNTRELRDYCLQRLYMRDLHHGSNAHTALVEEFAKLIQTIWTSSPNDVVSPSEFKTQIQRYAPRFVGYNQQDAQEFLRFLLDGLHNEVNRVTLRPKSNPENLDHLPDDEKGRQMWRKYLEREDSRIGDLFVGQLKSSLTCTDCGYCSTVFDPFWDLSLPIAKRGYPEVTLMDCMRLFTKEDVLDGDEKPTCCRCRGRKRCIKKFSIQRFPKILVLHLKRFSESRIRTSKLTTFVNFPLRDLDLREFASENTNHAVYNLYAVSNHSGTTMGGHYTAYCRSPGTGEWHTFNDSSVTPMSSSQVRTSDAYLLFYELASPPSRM
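Deubiquitinase activity read as fluorescence (485/531 nm) after Ub-CHOP2 cleavage activates the enterokinase reporter on its substrate; USP2 core 10nM, Ub-CHOP2 and substrate 25nM each, 30min compound preincubation then 60min RT; data normalized to NEM, curves fitted.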
USP1 inh: USP1/UAF1 (human) deubiquitinase inhibition; O94782; recombinant USP1/UAF1, Ub-Rhodamine cleavage fluorescence; Potency, µM (titrated, usually from 57.1 µM), most hits filed as inhibitors; 0.23% of 390,000 active; AID 743255; note: nearly all actives have a fitted effect of over 60% in size
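Step one: compound is pinned into 1nM USP1/UAF1 in HEPES pH 7.8 buffer with TCEP. Step two: 15 min room-temperature incubation. Step three: Ub-Rho (150nM final) starts cleavage, tracked by fluorescence over six one-minute reads.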
EPAC1 agonist: EPAC1 (human) agonism | O95398 | EPAC1 agonist qHTS, biochemical assay; response scale: 100% = response to 6.5 mM cAMP | Potency, µM (series often up to 154 µM), hits mostly activators | 0.073% of 360,000 active; note: nearly all actives have a fitted effect of over 60% in size
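Nucleotide exchange assay: 100 nM EPAC1 with 250 nM Rap1B loaded with BODIPY-GDP and 50 uM GDP, room temperature. Fluorescence (480/540 nm) read every 5 min for 30 min; signal change normalized to 6.5 mM cAMP as full agonist.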
A number is an active result. Only some compounds are listed: those with a hit (about 0.44% of all), similar ones and a draw of the others. Calls come from the whole dose curve; as a rule, active = well fitted curve in the direction sought with a large enough effect; inconclusive = small, poorly fitted or top-dose-only effect, or another doubt; inactive = no such curve, though single readings can be large; an effect the other way counts as inactive or inconclusive.

Screening COc1ccc(-c2noc(=O)n2Cc2cc(C)ccc2C)cc1 returned EPAC2 antagonist inconclusive, EPAC2 agonist inactive, EPAC1 antag inactive, USP2a block inactive, USP1 inh inactive and EPAC1 agonist inactive.
`Cc1cccc(N2C(=O)NC(=O)/C(=C\c3cc(C)n(-c4sc5c(c4C#N)CCCC5)c3C)C2=O)c1C` gave EPAC2 antagonist inactive, EPAC2 agonist inactive, EPAC1 antag 35µM, USP2a block inactive, USP1 inh inconclusive and EPAC1 agonist inactive.
For COC1C(OC(=O)c2ccc(C)[nH]2)C(O)C(Oc2ccc3c(O)c(NC(=O)c4ccc(O)c(CC=C(C)C)c4)c(=O)oc3c2Cl)OC1(C)C (stereo unspecified) the results were EPAC2 antagonist inactive, EPAC2 agonist inactive, EPAC1 antag 40µM, USP2a block inactive, USP1 inh inactive and EPAC1 agonist inactive.
`COc1cc(/C=C/c2nc3ccccc3c(=O)n2-c2cccc(O)c2)ccc1O` gave EPAC2 antagonist inactive, EPAC2 agonist inactive, EPAC1 antag 50µM, USP2a block inactive, USP1 inh inactive and EPAC1 agonist inactive.
Screening COc1ccc(S(=O)(=O)N(C)C[C@H]2Oc3c(NC(=O)NC4CCCCC4)cccc3C(=O)N([C@H](C)CO)C[C@@H]2C)cc1 returned EPAC2 antagonist inactive, EPAC2 agonist inactive, EPAC1 antag inactive, USP2a block inactive, USP1 inh inconclusive and EPAC1 agonist inactive.
For O=c1cc(-c2ccc(O)c(O)c2)oc2cc(O)cc(O)c12 the results were EPAC2 antagonist inactive, EPAC2 agonist inactive, EPAC1 antag 45µM, USP2a block inactive, USP1 inh inconclusive and EPAC1 agonist inactive.
`COC(=O)c1c(NC(=O)C2CC=CCC2C(=O)O)sc2c1CCCCC2` (stereo unspecified) gave EPAC2 antagonist inactive, EPAC2 agonist inactive, EPAC1 antag inconclusive, USP2a block inactive, USP1 inh inactive and EPAC1 agonist inactive.
O=C1NC(=O)N(c2ccccc2)C(=O)/C1=C\c1ccc([N+](=O)[O-])o1 was read as USP2a block inactive.
`Cc1cc(C=C2C(=O)NC(=S)NC2=O)c(C)n1-c1ccc2c(c1)OCO2` gave EPAC2 antagonist inactive, EPAC2 agonist inactive, EPAC1 antag 56µM, USP2a block inactive, USP1 inh inactive and EPAC1 agonist inactive.
O=C1C(=O)C(Cl)=C(Cl)C(Cl)=C1Cl was read as EPAC2 antagonist inactive, EPAC2 agonist inactive, EPAC1 antag inconclusive and EPAC1 agonist inactive.
`CN(N=Cc1ccc([N+](=O)[O-])cc1)c1ccccn1` gave EPAC2 antagonist inactive, EPAC2 agonist inactive, EPAC1 antag inactive, USP1 inh inactive and EPAC1 agonist inactive.
For COc1ccc(OC)c(N2C(=O)NC(=O)/C(=C\c3ccc([N+](=O)[O-])s3)C2=O)c1 the results were EPAC2 antagonist inactive, EPAC2 agonist inactive, EPAC1 antag inconclusive, USP2a block inactive, USP1 inh inconclusive and EPAC1 agonist inactive.
For COc1ccc(NC(=O)CN(C)C(=O)CSC(c2ccccc2)c2ccccc2)cc1 the results were EPAC2 antagonist inactive, EPAC2 agonist inactive, EPAC1 antag inactive, USP2a block inactive, USP1 inh inactive and EPAC1 agonist inactive.
For COc1cccc2c1C(=O)c1c(O)c3c(c(O)c1C2=O)CC(O)(C(C)=NO)CC3OC1CC(N)C(O)C(C)O1 (stereo unspecified) the results were EPAC2 antagonist inactive, EPAC2 agonist inactive, EPAC1 antag inactive, USP1 inh 25µM and EPAC1 agonist inactive.
For CC1CN(c2ccccc2)NC1=O (stereo unspecified) the results were EPAC2 antagonist inactive, EPAC2 agonist inactive, EPAC1 antag inactive, USP2a block inactive, USP1 inh inconclusive and EPAC1 agonist inactive.
Screening Cn1cccc1/C=C1/C(=O)NC(=S)N(Cc2ccc(F)cc2)C1=O returned EPAC2 antagonist inactive, EPAC2 agonist inactive, EPAC1 antag 16µM, USP2a block inactive, USP1 inh inactive and EPAC1 agonist inactive.
Screening O=C1NCCOC(=O)[C@@H](Cc2ccc(F)cc2)CC/C=C/C[C@@H]1CC(=O)N(CCO)Cc1ccccc1 returned EPAC2 antagonist inactive, EPAC2 agonist inactive, EPAC1 antag inactive, USP2a block inactive, USP1 inh inconclusive and EPAC1 agonist inactive.
`COc1ccc(C(SCC(NC(=O)OCc2ccccc2)C(=O)O)c2ccc(OC)cc2)cc1` (stereo unspecified) gave EPAC2 antagonist 14µM, EPAC2 agonist inactive, EPAC1 antag inactive, USP1 inh inactive and EPAC1 agonist inactive.
For CN1C(=O)NC(=O)/C(=C/c2ccc([N+](=O)[O-])s2)C1=O the results were EPAC2 antagonist inactive, EPAC2 agonist inactive, EPAC1 antag inconclusive, USP2a block inactive, USP1 inh 25µM and EPAC1 agonist inactive.
For Cc1c(NS(=O)(=O)c2ccccc2)ccc([N+](=O)[O-])c1Cl the results were EPAC2 antagonist 40µM, EPAC2 agonist inactive, EPAC1 antag inactive, USP1 inh inactive and EPAC1 agonist inactive.
Screening COc1cc2c(cc1O)[C@@H]1Cc3ccc(OC)c(O)c3CN1CC2 returned EPAC2 antagonist inactive, EPAC2 agonist inactive, EPAC1 antag inactive, USP2a block inactive, USP1 inh 14µM and EPAC1 agonist inactive.
`Cc1cc(C=C2C(=O)NC(=O)NC2=O)c(C)n1-c1ccc2c(c1)OCO2` gave EPAC2 antagonist inactive, EPAC2 agonist inactive, EPAC1 antag inactive, USP2a block inactive, USP1 inh inactive and EPAC1 agonist inactive.
For O=C1NC(=O)N(c2ccccc2)C(=O)/C1=C\c1ccc([N+](=O)[O-])s1 the results were EPAC2 antagonist inactive, EPAC2 agonist inactive, EPAC1 antag inconclusive, USP2a block inactive, USP1 inh 18µM and EPAC1 agonist inactive.
For CN1C(=O)C(=Cc2ccc(N3CCCCCC3)o2)C(=O)N(C)C1=S the results were EPAC2 antagonist inactive, EPAC2 agonist inconclusive, EPAC1 antag inactive, USP2a block inactive, USP1 inh 25µM and EPAC1 agonist inactive.
COc1ccc(C[C@@H]2c3cc(O)c(OC)cc3CCN2C)cc1O was read as EPAC2 antagonist inactive, EPAC2 agonist inactive, EPAC1 antag inactive, USP2a block inactive, USP1 inh inactive and EPAC1 agonist inactive.
Screening O=C(C[C@@H]1CC[C@@H]2[C@H](COC[C@H](O)CN2Cc2cccc(C(F)(F)F)c2)O1)NCc1ccc(Cl)cc1 returned EPAC2 antagonist inconclusive, EPAC2 agonist inactive, EPAC1 antag inactive and EPAC1 agonist inactive.
For CN1C(=O)C(=Cc2ccc(N3CCOCC3)o2)C(=O)N(C)C1=O the results were EPAC2 antagonist inconclusive, EPAC2 agonist inactive, EPAC1 antag inactive, USP2a block inactive, USP1 inh inconclusive and EPAC1 agonist inactive.

Assay outcomes: PubChem BioAssay, National Center for Advancing Translational Sciences (NCATS)
